Data: PubChem BioAssay (NCI)
About 79,000 compounds went through this panel and 15% of them were active in at least one assay; those are over-represented in the sample as a whole. The source made the active and inactive calls. Rule as the data show it: active = growth inhibition above about 70%; inactive = the rest.

Key:
[1] = NCI Yeast Anticancer Drug Screen. Data for the rad52 strain (AID 147);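 also: 0% = growth of vehicle-treated control cultures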; conditions: S. cerevisiae rad52 mutant growth inhibition, hits give high values
In short: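 Screen used a yeast mutant impaired in DNA repair. After compound exposure, growth was measured. Values reflect inhibition compared with vehicle-treated cells.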

[2] = NCI Yeast Anticancer Drug Screen. Data for the wt1 strain (AID 149);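 also: 0% = growth of vehicle-treated wt1 cultures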; conditions: S. cerevisiae wt1 strain (SPY 50644) growth inhibition, hits give high values
In short: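 Each compound is tested on wt1 yeast and the loss of growth versus vehicle gives the inhibition value.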

[3] = NCI Yeast Anticancer Drug Screen. Data for the rad50EPP+ strain (AID 151);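 also: 0% = growth of vehicle-treated control cultures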; conditions: S. cerevisiae rad50 mutant strain, hits give high values
In short: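 Exposing the rad50EPP+ strain to each compound, growth was compared with vehicle-only cultures to give inhibition.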

[4] = NCI Yeast Anticancer Drug Screen. Data for the mgt1 strain (AID 153); conditions: S. cerevisiae mgt1 mutant growth inhibition, hits give high values
In short: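 Genetically defined yeast (mgt1) treated with compound; inhibition of growth expressed against vehicle-treated controls.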

[5] = NCI Yeast Anticancer Drug Screen. Data for the rad50 strain (AID 155);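 also: 0% = growth of vehicle-only cultures of the same strain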; conditions: S. cerevisiae rad50 strain growth inhibition, hits give high values
In short: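 Vehicle-treated cultures provide the reference for the growth inhibition reported for compound-exposed, repair-deficient yeast.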

[6] = NCI Yeast Anticancer Drug Screen. Data for the mec2-1 strain (AID 157); conditions: S. cerevisiae mec2-1 strain, hits give high values
In short: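 Readout is yeast growth inhibition, normalised to vehicle-treated controls, in the mec2-1 strain exposed to compound.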

[7] = NCI Yeast Anticancer Drug Screen. Data for the rad14 strain (AID 159);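 also: 0% = growth of vehicle-treated control cultures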; conditions: S. cerevisiae rad14 strain growth inhibition, hits give high values
In short: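 Inhibition of growth is reported for a repair-deficient yeast mutant following compound treatment, calculated relative to cultures that received vehicle.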

[8] = NCI Yeast Anticancer Drug Screen. Data for the sgs1 mgt1 strain (AID 161);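 also: 0% = growth of cultures given vehicle only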; conditions: S. cerevisiae sgs1 mgt1 strain, hits give high values
In short: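 Compounds are added to genetically altered yeast, and growth is compared with cultures given vehicle alone to give percent inhibition.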

[9] = NCI Yeast Anticancer Drug Screen. Data for the CLN2oe strain (AID 163);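 also: 0% = growth of vehicle-only control cultures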; conditions: S. cerevisiae CLN2oe strain, hits give high values
In short: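 Values reflect how much compound exposure reduced yeast growth, referenced to vehicle-exposed cells. Assay organism is a strain with a defined genetic change affecting cell-cycle control.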

[10] = NCI Yeast Anticancer Drug Screen. Data for the cln2 rad14 strain (AID 165);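 also: 0% = growth equal to vehicle treated cultures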; conditions: S. cerevisiae cln2 rad14 strain, hits give high values
In short: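 Relative to vehicle controls, growth inhibition of compound-treated cln2 rad14 yeast was recorded.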

[11] = NCI Yeast Anticancer Drug Screen. Data for the bub3 strain (AID 167); conditions: S. cerevisiae bub3 mutant strain, hits give high values
In short: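 Mutant yeast screening strain plus compound; vehicle-treated cultures serve as the 0% inhibition reference.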

[12] = NCI Yeast Anticancer Drug Screen. Data for the wt2 strain (AID 169); conditions: S. cerevisiae wt2 strain growth inhibition, hits give high values
In short: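 Values express reduction in yeast growth under compound treatment, referenced to vehicle-treated cells.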

[13] = NCI Yeast Anticancer Drug Screen. Data for the mlh1 strain (AID 171);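 also: 0% = growth of vehicle-treated control cultures of the same strain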; conditions: S. cerevisiae mlh1 strain growth inhibition, hits give high values
In short: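 Steps: expose the defined-mutant yeast strain to compound; expose a parallel culture to vehicle; measure growth; express compound effect as inhibition relative to the vehicle culture.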

[14] = NCI Yeast Anticancer Drug Screen. Data for the sgs1 strain (AID 173);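 also: 0% = growth of vehicle-only control cultures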; conditions: S. cerevisiae sgs1 mutant, hits give high values
In short: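 Treat defined-mutant yeast with compound; measure growth; calculate inhibition relative to vehicle-treated cells.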

[15] = NCI Yeast Anticancer Drug Screen. Data for the mlh1 rad18 strain (AID 175); conditions: S. cerevisiae mlh1 rad18 strain growth inhibition, hits give high values
In short: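 Test agents were incubated with a yeast strain of defined genotype (DNA damage repair defect). Inhibition of growth was derived by comparison with vehicle-exposed cultures.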

[16] = NCI Yeast Anticancer Drug Screen. Data for the rad18 strain (AID 177); conditions: S. cerevisiae rad18 mutant growth inhibition, hits give high values
In short: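 A genetically defined yeast mutant impaired in DNA damage repair was treated with test compounds, then its growth was measured against cultures receiving vehicle alone.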

[17] = at 5.0 µM (retest, dose inferred, filed as 0.5)
[18] = at 50.0 µM (retest, dose inferred, filed as 5.0)

Measured: growth inhibition

CCCCCCCCCCCC1=NCCO1
inactive: [1]; at 1.2 µM 3% | [1]; at 3.7 µM 3% | [1]; at 11.0 µM -1% | [1]; at 33.0 µM 18% | [2]; at 1.2 µM 1% | [2]; at 3.7 µM -1% | [2]; at 11.0 µM 2% | [2]; at 33.0 µM 15% | [3]; at 1.2 µM 4% | [3]; at 3.7 µM 5% | [3]; at 11.0 µM 16% | [3]; at 33.0 µM 27% | [3]; at 100.0 µM 53% | [4]; at 1.2 µM -5% | [4]; at 3.7 µM 3% | [4]; at 11.0 µM 0% | [4]; at 33.0 µM 27% | [5]; at 1.2 µM 9% | [5]; at 3.7 µM 18% | [5]; [17] -11% | [5]; at 11.0 µM 14% | [5]; at 33.0 µM 29% | [5]; [18] 8% | [5]; at 50.0 µM 25.1% | [6]; at 1.2 µM -6% | [6]; at 3.7 µM -4% | [6]; [17] -12% | [6]; at 11.0 µM -13% | [6]; at 33.0 µM 18% | [6]; [18] -21% | [6]; at 50.0 µM 46.3% | [7]; at 1.2 µM 3% | [7]; at 3.7 µM 9% | [7]; at 11.0 µM 15% | [7]; at 33.0 µM 50% | [8]; [17] -12% | [8]; [18] 47% | [9]; at 1.2 µM -3% | [9]; at 3.7 µM -1% | [9]; at 11.0 µM 4% | [9]; at 33.0 µM 19% | [10]; [17] -18% | [10]; [18] 36% | [10]; at 50.0 µM 21% | [11]; at 1.2 µM -19% | [11]; at 3.7 µM -27% | [11]; [17] -34% | [11]; at 11.0 µM -1% | [11]; at 33.0 µM 8% | [11]; [18] 31% | [11]; at 50.0 µM 24.5% | [12]; at 1.2 µM -1% | [12]; at 3.7 µM 0% | [12]; at 11.0 µM 2% | [12]; at 33.0 µM 61% | [13]; at 1.2 µM -5% | [13]; at 3.7 µM -3% | [13]; at 11.0 µM -10% | [13]; at 33.0 µM 16% | [14]; at 1.2 µM 1% | [14]; at 3.7 µM -1% | [14]; at 11.0 µM 6% | [14]; at 33.0 µM 63% | [15]; [17] -16% | [15]; at 50.0 µM 41% | [16]; at 1.2 µM 4% | [16]; at 3.7 µM 8% | [16]; at 11.0 µM 5% | [16]; at 33.0 µM 10%
active: [1]; at 100.0 µM 98% | [2]; at 100.0 µM 98% | [4]; at 100.0 µM 99% | [5]; at 100.0 µM 99% | [6]; at 100.0 µM 99% | [7]; at 100.0 µM 99% | [8]; at 50.0 µM 87.6% | [9]; at 100.0 µM 99% | [11]; at 100.0 µM 98% | [12]; at 100.0 µM 99% | [13]; at 100.0 µM 99% | [14]; at 100.0 µM 99% | [15]; [18] 71% | [16]; at 100.0 µM 98%
